This is a sample that favours compounds with a hit; in the whole collection about 5.4% have one here.
aDG glyco up = activators of alpha-DG glycosylation, primary screen, uHTS, Pro5-aDG cells, AlphaScreen; activation, % at 10 µM; AID 624168, 2012; alpha-DG glycosylation AlphaScreen (IIH6); 0% Pro5, 100% B10-LARGE cell signal; 0.22% of 360,000 active;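 active = activation of at least 8% versus controls, or a plate z-score of at least 8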;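 note: Pro5 are CHO cells carrying HIG-tagged alpha-DG that lacks glycosylation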
rCAG binder = binders of r(CAG) RNA repeats, primary screen, biochemical, fluorescence | r(CAG) RNA repeat, TO-PRO-1 dye displacement fluorescence | inhibition, % at 3 µM | 1.3% of 370,000 active;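 active = inhibition above the plate cutoff, the mean of all test compounds on that plate plus 3 SD, cut at about 35% in these data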;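 note: 0% = DMSO alone and 100% = 100 µM mitoxantrone as full dye displacement; higher means more dye released from RNA so lower well fluorescence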
APOBEC3G inh = APOBEC3G DNA deaminase inhibitors, primary screen, biochemical, fluorescence, single-stranded DNA substrate, uHTS; AID 493012, 2011; DNA dC->dU-editing enzyme APOBEC-3G (Homo sapiens), Q9HC16; 0.28% of 330,000 active; inhibition, % at 20 µM; recombinant A3G, ssDNA deamination FAM/TAMRA fluorescence;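 active = inhibition of at least 40% at 20 µM, with no more than 30% in the related APOBEC3A deaminase screen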;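 note: plate controls were DMSO wells with A3G for no effect and wells lacking A3G enzyme for full effect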
ALR H2O2 inh = inhibitors of human ALR sulfhydryl oxidase, primary screen, biochemical, H2O2 detection, HRP-luminol luminescence, single point | FAD-linked sulfhydryl oxidase ALR (Homo sapiens), P55789 | inhibition, % (no concentration beside the values) | 3.8% of 290,000 active | purified ALR, DTT oxidation;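 active = mean replicate inhibition above about 79%, with every replicate also reaching it, limit read from the data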
A3A deaminase = APOBEC3A ssDNA deaminase inhibitors, primary screen, selectivity assay for APOBEC3G inhibitor project, biochemical, FAM/TAMRA oligo cleavage fluorescence | recombinant A3A, FAM/TAMRA ssDNA deamination fluorescence | inhibition, % at 20 µM | 0.41% of 330,000 active;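 active = at least 40% inhibition at 20 µM here, with at most 30% in a related deaminase screen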;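 note: plate controls were A3A with DMSO for no effect and wells lacking A3A enzyme for full effect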
Target sequence (P31941 whole entry, looked up): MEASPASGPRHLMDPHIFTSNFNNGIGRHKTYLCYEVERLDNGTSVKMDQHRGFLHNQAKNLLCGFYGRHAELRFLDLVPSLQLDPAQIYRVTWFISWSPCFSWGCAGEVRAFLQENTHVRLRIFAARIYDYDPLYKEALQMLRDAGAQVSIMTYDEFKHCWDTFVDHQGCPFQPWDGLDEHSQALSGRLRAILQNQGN
PHOSPHO1 block = PubChem AID 1565. inhibition, % at 13.3 µM. 1.1% of 290,000 active. recombinant PHOSPHO1, absorbance phosphatase assay. Phosphoethanolamine/phosphocholine phosphatase (Homo sapiens), Q8TCT1; in the data active = inhibition above about 60%
Target sequence (Q8TCT1 whole entry, looked up): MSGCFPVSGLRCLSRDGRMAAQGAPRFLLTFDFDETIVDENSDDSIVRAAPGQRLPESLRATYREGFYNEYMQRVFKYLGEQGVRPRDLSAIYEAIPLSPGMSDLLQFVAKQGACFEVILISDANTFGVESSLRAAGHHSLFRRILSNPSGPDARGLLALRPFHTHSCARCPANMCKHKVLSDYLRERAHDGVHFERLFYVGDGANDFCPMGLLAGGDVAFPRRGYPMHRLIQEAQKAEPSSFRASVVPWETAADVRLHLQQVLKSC
Active calls of the source: *.

Results for CC(C)(C)c1csc(NC(=O)c2ccccc2O)n1 ?
aDG glyco up: 0; rCAG binder: 7; APOBEC3G inh: 0; ALR H2O2 inh: 81*; A3A deaminase: -2; PHOSPHO1 block: 14

What do the screens show for `COc1ccc(/C=C2\SC(=S)N(CC3CCCO3)C2=O)cc1` (centres undefined)?
aDG glyco up: 0; rCAG binder: 1; APOBEC3G inh: -3; ALR H2O2 inh: -5; A3A deaminase: 2; PHOSPHO1 block: 4

What do the screens show for `O=C(COc1ccc(Br)cc1)NNC(=S)NC(=O)c1ccccc1[N+](=O)[O-]`?
aDG glyco up: 0; rCAG binder: 26; PHOSPHO1 block: 23

Results for Cc1ccc(-c2nc(CS(=O)CC(=O)NCCC(C)C)c(C)o2)cc1 (centres undefined) ?
aDG glyco up: 1; APOBEC3G inh: -7; ALR H2O2 inh: 98*; A3A deaminase: -4; PHOSPHO1 block: 19

Results for O=C(CSc1ncnc2ccccc12)NCc1ccco1 ?
aDG glyco up: 0; rCAG binder: 3; APOBEC3G inh: 5; ALR H2O2 inh: 99*; A3A deaminase: 7; PHOSPHO1 block: 8

What do the screens show for `O=C(CSc1ccccn1)c1ccc(F)cc1`?
aDG glyco up: 0; rCAG binder: 1; APOBEC3G inh: -5; ALR H2O2 inh: 9; A3A deaminase: -5; PHOSPHO1 block: 59

Results for CC1CCC2C(C1)Nc1c(C(=O)O)cccc1C2(C)C (centres undefined) ?
aDG glyco up: 0; rCAG binder: 23; APOBEC3G inh: -8; ALR H2O2 inh: 98*; A3A deaminase: -1; PHOSPHO1 block: 10

Results for O=C1c2cccc3c([N+](=O)[O-])ccc(c23)C(=O)N1c1ccc(Cl)cn1 ?
aDG glyco up: 0; rCAG binder: -14; APOBEC3G inh: -5; ALR H2O2 inh: 34; A3A deaminase: 1; PHOSPHO1 block: 93*

What do the screens show for `O=C(CCCc1c[nH]c2ccccc12)NCC1COc2ccccc2O1` (centres undefined)?
aDG glyco up: 0; rCAG binder: 0; APOBEC3G inh: -4; ALR H2O2 inh: 98*; A3A deaminase: -2; PHOSPHO1 block: -28

How did Cc1ccc(Cn2cc(CN3[C@@H](CC(C)C)COc4cccc(F)c4S3(=O)=O)nn2)cc1 do in these assays?
rCAG binder: 4

What do the screens show for `CCCCn1nnnc1NCc1ccc(N(CC)CC)cc1`?
aDG glyco up: 0; rCAG binder: -2; APOBEC3G inh: -2; ALR H2O2 inh: 99*; A3A deaminase: 4; PHOSPHO1 block: -1

What do the screens show for `Cc1ccn2c(-c3n[nH]c(=S)n3C)c(C)nc2c1`?
aDG glyco up: 0; rCAG binder: -1; APOBEC3G inh: -4; ALR H2O2 inh: 95*; A3A deaminase: -2; PHOSPHO1 block: -15

What do the screens show for `COC(=O)CCC(=O)Nc1ccc(S(=O)(=O)Nc2cc(OC)nc(OC)n2)cc1`?
aDG glyco up: 0; rCAG binder: 0; APOBEC3G inh: 0; ALR H2O2 inh: -17; A3A deaminase: 2; PHOSPHO1 block: 46

What do the screens show for `COc1ccc(-c2nnc(SC3CCOC3=O)n2C2CCCCC2)cc1OC` (centres undefined)?
aDG glyco up: 0; rCAG binder: -5; APOBEC3G inh: -5; ALR H2O2 inh: -21; A3A deaminase: 2; PHOSPHO1 block: 75*

Results for Cc1cc(C(=O)N/N=C/c2ccc3c(c2)OCO3)c(C)o1 ?
aDG glyco up: 0; rCAG binder: -3; APOBEC3G inh: -1; ALR H2O2 inh: 95*; A3A deaminase: 2; PHOSPHO1 block: 17

How did Cc1ccc(C(=O)NC(=S)NNS(=O)(=O)c2ccc(C)cc2)cc1 do in these assays?
aDG glyco up: 0; rCAG binder: 22; APOBEC3G inh: -7; ALR H2O2 inh: 97*; A3A deaminase: 0; PHOSPHO1 block: 16

How did Cn1ccnc1SCC(=O)Nc1cccc(C(F)(F)F)c1 do in these assays?
aDG glyco up: 0; rCAG binder: -1; APOBEC3G inh: 13; ALR H2O2 inh: 100*; A3A deaminase: 3; PHOSPHO1 block: 10

What do the screens show for `C#CCNC(=O)C[C@H]1C[C@@]2(C(=O)OC)C(=C[C@H](COCc3ccccc3)O[C@@H]2C)N(Cc2ccc(Cl)cc2Cl)C1=O`?
rCAG binder: 7

Results for CCCCCCc1c(O)nc(SCCN2CCOCC2)[nH]c1=O ?
aDG glyco up: 0; rCAG binder: -1; APOBEC3G inh: -1; ALR H2O2 inh: 37; A3A deaminase: 3; PHOSPHO1 block: 68*

What do the screens show for `Cc1cccnc1CNC(=O)C1(C)CCCN1CC(C)C` (centres undefined)?
aDG glyco up: 0; rCAG binder: -1

Results for COc1ccccc1C=NNC(=O)CSc1nc2ccccc2n1Cc1ccc(Cl)cc1 ?
rCAG binder: 10

How did CCN(CCNC(=O)C1CCN(Cc2nc(-c3cccc(Cl)c3)oc2C)CC1)c1ccccc1 do in these assays?
aDG glyco up: 5; rCAG binder: -7; APOBEC3G inh: -5; ALR H2O2 inh: 99*; A3A deaminase: -4; PHOSPHO1 block: 4

What do the screens show for `CCc1noc2cc(-c3ccccc3)n(C)c(=O)c12`?
rCAG binder: 1

How did Cc1ccc(S(=O)(=O)Cn2nnnc2C(c2ccccn2)N2CCN(c3ccccc3)CC2)cc1 (centres undefined) do in these assays?
aDG glyco up: 0; rCAG binder: 1; APOBEC3G inh: -3; ALR H2O2 inh: -17; A3A deaminase: -4; PHOSPHO1 block: -2

Results for COc1ccccc1NC(=O)CSc1nc(O)c(Cc2ccccc2)c(=O)[nH]1 ?
aDG glyco up: 0; rCAG binder: 0; APOBEC3G inh: -9; ALR H2O2 inh: 88*; A3A deaminase: -6; PHOSPHO1 block: 22

What do the screens show for `CCN(CC)CCCn1c2c(c(SCC(=O)Nc3ccc4c(c3)OCO4)nc1=O)CCC2`?
aDG glyco up: 1; rCAG binder: -2; APOBEC3G inh: -4; ALR H2O2 inh: 96*; A3A deaminase: -2

What do the screens show for `CCCCCn1c(C)c(CC(=O)Nc2ccc(Oc3cccnc3)c(C)c2)c2ccccc21`?
rCAG binder: 7

Results for CN(CCn1ccnc1)Cc1cn(-c2ccccc2)nc1-c1ccc2c(c1)OCO2 ?
aDG glyco up: 0; rCAG binder: -4; APOBEC3G inh: -11; A3A deaminase: -7; PHOSPHO1 block: 60*

Source: PubChem
